Assay results: PubChem BioAssay (NCATS)
Results filed as inconclusive are left out. The source made the active and inactive calls. Unless noted, calls come from the whole dose curve; as a rule, active = well fitted curve in the direction sought with a large enough effect; inconclusive = small, poorly fitted or top-dose-only effect, or another doubt; inactive = no such curve, though single readings can be large; an effect the other way counts as inactive or inconclusive.

Experiments:
[1] = biological target: Rap guanine nucleotide exchange factor 3 (Homo sapiens) (UniProt O95398); assay: Confirmatory qHTS for antagonist of cAMP-regulated guanine nucleotide exchange factor 3 (EPAC1) (AID 1645880); note: nearly all actives have a fitted effect of over 55% in size; note: potency is the fitted concentration of half-maximal effect
Outline: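 Nucleotide exchange uses 100 nM EPAC1, 250 nM RAP1B-BODIPY-GDP and 50 uM GDP, with compounds in a concentration-titration series. After 5 min at room temperature, fluorescence (480 nm ex/540 nm em) is read every 5 min for 30 min. Data are normalized to control ATA and DMSO.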

[2] = biological target: Rap guanine nucleotide exchange factor 3 (Homo sapiens) (UniProt O95398); assay: Confirmatory qHTS for agonist of cAMP-regulated guanine nucleotide exchange factor 3 (EPAC1) (AID 1645881); note: nearly all actives have a fitted effect of over 75% in size; note: potency is the fitted concentration of half-maximal effect;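 for activation: EPAC1 catalysed release of BODIPY-GDP from Rap1B seen as fluorescence loss; 100% = effect of cAMP agonist control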
[3] = biological target: Rap guanine nucleotide exchange factor 4 (Homo sapiens) (UniProt Q8WZA2); assay: Confirmatory qHTS for agonist of cAMP-regulated guanine nucleotide exchange factor 4 (EPAC2) (AID 1645884);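 note: nucleotide exchange releases bodipy-GDP from Rap1 and this lowers its fluorescence; nearly all actives have a fitted effect of over 65% in size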; note: potency is the fitted concentration of half-maximal effect
[4] = biological target: Rap guanine nucleotide exchange factor 4 (Homo sapiens) (UniProt Q8WZA2); assay: Confirmatory qHTS for antagonist of cAMP-regulated guanine nucleotide exchange factor 4 (EPAC2) (AID 1645885); note: nearly all actives have a fitted effect of over 25% in size; note: potency is the fitted concentration of half-maximal effect
[5] = biological target: Rap guanine nucleotide exchange factor 3 (Homo sapiens) (UniProt O95398); assay: Counterscreen qHTS for antagonist of cAMP-regulated guanine nucleotide exchange factor 3 (EPAC1) (AID 1645888);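 note: fluorescence loss as bound BODIPY-GDP is released from Rap1B; % of control where 0% means no effect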
Outline: (§1)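 Rap1B-BODIPY-GDP 250 nM + GDP 50 uM; cpds 7-pt, final 9.74 nM–152 uM (activator mode) or from 7.32 nM upwards (inhibitor mode); RT; FI 480/540 nm at 5 and 30 min, then ± cAMP, reread.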

[6] = biological target: Rap guanine nucleotide exchange factor 3 (Homo sapiens) (UniProt O95398); assay: Counterscreen qHTS for agonist of cAMP-regulated guanine nucleotide exchange factor 3 (EPAC1) (AID 1645889); note: nearly all actives have a fitted effect of over 40% in size; note: potency is the fitted concentration of half-maximal effect; for activation: % of control where 0% means no effect
Outline: as §1

[7] = AP1 Signaling Pathway (AID 357; active = well fitted curve in either direction with a large enough effect, not every such curve was filed as active;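 note: ME-180 reporter cells stimulated with EGF at its EC50 level; % is set by controls: 0 for no effect and ±100 for the full control effect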)
Outline: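 In this screen, ME-180 cells in Opti-MEM with 0.5% dialyzed FBS received EC50 EGF and compound titrations for 5 h. AP-1 reporter beta-lactamase was detected via CCF4 ratio, giving AC50 for positive and negative modulators.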

[8] = biological target: Cytochrome P450 1A2 (Homo sapiens) (UniProt P05177); assay: p450-cyp1a2 (AID 410; calls by dose curve;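 note: -100% = full effect of reference inhibitor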)
Outline: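 Human CYP1A2 (20nM) demethylated Luciferin-ME at its Km (100uM) in 100mM KPO4. After 10 min compound preincubation, NADPH regeneration ran the reaction 60 min at room temperature. Luciferin was read by luminescence, normalized to 57 uM furafylline.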

[9] = NFAT Signaling Pathway (AID 444; active = well fitted curve in either direction with a large enough effect, not every such curve was filed as active;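 note: carbachol stimulus at about its EC50 of 1 µM final; % is set by controls: 0 for no effect and ±100 for the full control effect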); settings: Jurkat NFAT-bla M1, carbachol, beta-lactamase ratio, 5 h; at 17.2 µM (top of the series) unless noted
Outline: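 Read-out: CCF4 FRET ratio (460 nm/530 nm) after 1 h RT dye loading, used for %activity and AC50 from titration series. Cells: Jurkat NFAT-β-lactamase/M1 line, treated with compound plus 1 uM carbachol for 5 h, 37 °C.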

[10] = Stat Signaling Pathway (AID 446; active = well fitted curve in either direction with a large enough effect, not every such curve was filed as active;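 note: ME-180 cervical cancer cells given 40 pM IL-6 alongside compound; SIE-controlled beta-lactamase reporter measured as 460/530 nm FRET emission ratio; % is set by controls: 0 for no effect and ±100 for the full control effect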)
Outline: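 Screening format detects activators and inhibitors alike: ME-180 SIE-bla cells stimulated at 40 pM IL-6 for 5 hrs with compound, then dual-emission beta-lactamase read at 405 nm excitation.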

[11] = biological target: Glucocorticoid receptor (Homo sapiens) (UniProt P04150); assay: GR-GFP Redistribution (AID 450;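 active = compounds whose dose series gives a full or clear partial fitted curve of increased nuclear translocation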; note: potency is the fitted concentration of half-maximal effect); settings: U2OS GR-GFP nuclear translocation, laser cytometry, 2 h
[12] = biological target: Glucocorticoid receptor (Homo sapiens) (UniProt P04150); assay: GR-EFC Redistribution (AID 451; calls by dose curve; note: potency is the fitted concentration of half-maximal effect); settings: CHO-K1 GR-EFC translocation, beta-gal luminescence, 2 h
Outline: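 Translocation of GR-ED fusion to nuclear EA restores b-gal, read by luminescence after 1 h room-temperature detection. Engineered CHO-K1 biosensor cells, 1,000/well, exposed 2 h at 37 C to titrations up to 46 uM final.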

[13] = biological target: Mitogen-activated protein kinase 10 (Mus musculus) (UniProt Q61831); assay: JNK3 AlphaScreen Assay (AID 530; active = well fitted curve in either direction with a large enough effect, not every such curve was filed as active;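 note: kinase came from lysate of stimulated human HepG2 cells; signal reports phosphorylation of biotinylated GST-cJun 1-79 at Ser73 with 10 µM ATP; % is set by controls: 0 for no effect and ±100 for the full control effect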)
Outline: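 Room-temperature AlphaScreen kinase assay; pre-activated HepG2 lysate as JNK3 source, biotin-GST-cJun(1-79) substrate, 10 uM ATP, compound 15 min preincubation.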

[14] = biological target: 3',5'-cyclic-AMP phosphodiesterase 4B (Homo sapiens) (UniProt Q07343); assay: qHTS Assay for Inhibitors of PDE-IV (AID 607; active = well fitted activation curve with a large enough effect in the main read-out, with a control signal flat, not every such curve was filed as active; note: % of control where 0% means no effect)
Outline: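 The readout is membrane depolarisation from a cAMP-sensing CNG channel, detected with a potential dye at ex 535/em 590. Cells were HEK293-derived (endogenous PDE-IV) at 1000 cells/well, titrated up to 22.9 uM final.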

[15] = biological target: Ubiquitin carboxyl-terminal hydrolase 1 (Homo sapiens) (UniProt O94782); assay: Inhibitors of USP1/UAF1: Pilot qHTS (AID 504865);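 note: rhodamine fluorescence freed from ubiquitin-rhodamine substrate followed over time; top concentration of the series differs between compounds; % is set by controls: 0 for no effect and ±100 for the full control effect; nearly all actives have a fitted effect of over 35% in size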
Outline: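 Deubiquitinase activity followed as kinetic rhodamine fluorescence release from 150 nM Ub-Rho. 1 nM USP1/UAF1 with compound, after 15 min room-temperature preincubation, in HEPES pH 7.8 buffer containing TCEP, EDTA, BSA and Tween-20.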

[16] = biological target: Cytochrome P450 3A4 (Homo sapiens) (UniProt P08684); assay: qHTS Assay for Inhibitors and Substrates of Cytochrome P450 3A4 (AID 884); note: nearly all actives have a fitted effect of over 50% in size; note: potency is the fitted concentration of half-maximal effect
Outline: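 20 nM human CYP3A4 with 25 uM Luciferin-PPXE (at KM) in 200 mM KPO4, preincubated 10 min with compound; NADPH regeneration started a 60 min RT reaction. Luciferin detected by luminescence, normalized to 57 uM ketoconazole as full inhibition.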

[17] = biological target: Cytochrome P450 3A4 (Homo sapiens) (UniProt P08684); assay: qHTS Assay for Activators of Cytochrome P450 3A4 (AID 885); note: nearly all actives have a fitted effect of over 65% in size
Outline: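 Steps: enzyme/substrate mix dispensed; compound added, 10 min RT; NADPH regeneration solution added, 60 min RT; luciferin detection buffer stops reaction; 20 min later luminescence measured.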

[18] = Confirmation and Secondary Assay for Modulators of Hemoglobin Beta Chain Splicing at IVS2 654 locus (AID 910);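 note: HeLa cells stably carrying EGFP split by mutant beta-globin IVS2-654 intron; per-well total GFP intensity by laser scanning cytometry after 2-day treatment; % of control where 0% means no effect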
Outline: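 Readout: per-well total peak green fluorescence (488 nm ex, 500–520 nm em) from objects 5–250 µm, reflecting correct splicing of an EGFP-654 reporter. Compounds were applied for 2 days at 37 °C to overnight-plated HeLa EGFP-654 cells; controls were DMSO and 500 nM IVS2-654 PNA.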

[19] = Confirmation and Secondary Assay for Modulators of Hemoglobin Beta Chain Splicing at IVS2 705 locus (AID 930);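 note: HeLa cells stably expressing the EGFP-705 splicing reporter; GFP fluorescence per well restored by corrected splicing of the IVS2-705 intron in EGFP; % of control where 0% means no effect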
Outline: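 Fluorescence gain (488 nm laser, 500-520 nm PMT) reflects restored correct splicing of a mutant IVS2-705 intron inside EGFP in stably transfected HeLa cells after 2-day compound treatment.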

[20] = biological target: DNA dC->dU-editing enzyme APOBEC-3G (Homo sapiens) (UniProt Q9HC16); assay: qHTS for inhibitors of Vif-A3G interactions: Validation (AID 588379); note: 0% is about no effect
Outline: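 HeLa cells stably expressing Vif and A3G-eYFP, 700 cells/well, incubated overnight at 37 deg C, then exposed to compound overnight at 37 deg C. Inhibition of Vif-mediated degradation read as increased yellow fluorescence (Ex 488/Em 500-530) by laser-scanning cytometry.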

Sequence of Ubiquitin carboxyl-terminal hydrolase 1 (Homo sapiens) (O94782 whole entry, looked up): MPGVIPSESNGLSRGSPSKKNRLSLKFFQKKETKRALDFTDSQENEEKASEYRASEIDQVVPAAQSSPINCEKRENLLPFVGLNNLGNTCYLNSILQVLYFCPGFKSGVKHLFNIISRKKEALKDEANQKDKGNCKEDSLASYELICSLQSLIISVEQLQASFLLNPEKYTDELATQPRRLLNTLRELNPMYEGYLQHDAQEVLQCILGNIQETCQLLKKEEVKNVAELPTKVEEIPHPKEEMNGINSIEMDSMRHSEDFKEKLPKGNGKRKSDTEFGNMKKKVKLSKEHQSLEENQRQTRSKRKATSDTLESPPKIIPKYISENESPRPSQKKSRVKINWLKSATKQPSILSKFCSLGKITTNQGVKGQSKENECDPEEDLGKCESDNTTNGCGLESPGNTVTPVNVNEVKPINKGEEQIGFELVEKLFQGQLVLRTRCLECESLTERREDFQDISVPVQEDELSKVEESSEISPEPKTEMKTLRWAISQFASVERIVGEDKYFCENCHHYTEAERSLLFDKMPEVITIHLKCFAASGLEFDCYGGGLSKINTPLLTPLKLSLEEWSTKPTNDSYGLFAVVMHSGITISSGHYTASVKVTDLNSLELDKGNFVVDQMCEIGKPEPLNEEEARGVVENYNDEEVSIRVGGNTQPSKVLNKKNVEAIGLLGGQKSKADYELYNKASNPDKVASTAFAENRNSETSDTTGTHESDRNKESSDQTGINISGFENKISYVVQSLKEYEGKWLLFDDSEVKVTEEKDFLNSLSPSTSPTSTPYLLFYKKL
Sequence of Rap guanine nucleotide exchange factor 4 (Homo sapiens) (Q8WZA2 whole entry, looked up): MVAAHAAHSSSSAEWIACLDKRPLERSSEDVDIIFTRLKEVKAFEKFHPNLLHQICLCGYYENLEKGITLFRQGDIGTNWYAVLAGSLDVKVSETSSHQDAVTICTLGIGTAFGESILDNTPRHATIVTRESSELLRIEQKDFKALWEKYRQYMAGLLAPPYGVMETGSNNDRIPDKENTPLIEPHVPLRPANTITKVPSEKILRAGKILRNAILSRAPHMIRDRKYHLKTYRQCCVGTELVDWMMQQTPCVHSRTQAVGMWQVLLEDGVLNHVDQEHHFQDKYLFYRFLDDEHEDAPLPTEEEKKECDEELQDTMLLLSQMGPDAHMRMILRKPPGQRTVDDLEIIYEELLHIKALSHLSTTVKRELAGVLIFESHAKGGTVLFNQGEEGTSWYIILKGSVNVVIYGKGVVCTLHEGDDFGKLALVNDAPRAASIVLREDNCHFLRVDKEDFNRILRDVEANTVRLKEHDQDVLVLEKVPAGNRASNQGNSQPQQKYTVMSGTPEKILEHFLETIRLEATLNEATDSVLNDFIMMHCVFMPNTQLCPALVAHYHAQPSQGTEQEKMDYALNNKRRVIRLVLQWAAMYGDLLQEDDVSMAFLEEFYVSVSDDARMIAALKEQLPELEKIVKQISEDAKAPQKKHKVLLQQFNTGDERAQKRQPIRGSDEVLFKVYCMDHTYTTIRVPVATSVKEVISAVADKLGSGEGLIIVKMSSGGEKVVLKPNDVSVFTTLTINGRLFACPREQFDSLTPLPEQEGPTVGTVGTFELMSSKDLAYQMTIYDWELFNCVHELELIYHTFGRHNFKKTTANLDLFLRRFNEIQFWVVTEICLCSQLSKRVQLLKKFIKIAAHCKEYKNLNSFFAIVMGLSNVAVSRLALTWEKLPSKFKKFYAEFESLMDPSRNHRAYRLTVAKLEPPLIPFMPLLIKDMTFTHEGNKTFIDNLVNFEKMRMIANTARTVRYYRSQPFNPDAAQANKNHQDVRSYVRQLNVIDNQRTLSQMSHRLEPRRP
Sequence of Cytochrome P450 3A4 (Homo sapiens) (P08684 whole entry, looked up): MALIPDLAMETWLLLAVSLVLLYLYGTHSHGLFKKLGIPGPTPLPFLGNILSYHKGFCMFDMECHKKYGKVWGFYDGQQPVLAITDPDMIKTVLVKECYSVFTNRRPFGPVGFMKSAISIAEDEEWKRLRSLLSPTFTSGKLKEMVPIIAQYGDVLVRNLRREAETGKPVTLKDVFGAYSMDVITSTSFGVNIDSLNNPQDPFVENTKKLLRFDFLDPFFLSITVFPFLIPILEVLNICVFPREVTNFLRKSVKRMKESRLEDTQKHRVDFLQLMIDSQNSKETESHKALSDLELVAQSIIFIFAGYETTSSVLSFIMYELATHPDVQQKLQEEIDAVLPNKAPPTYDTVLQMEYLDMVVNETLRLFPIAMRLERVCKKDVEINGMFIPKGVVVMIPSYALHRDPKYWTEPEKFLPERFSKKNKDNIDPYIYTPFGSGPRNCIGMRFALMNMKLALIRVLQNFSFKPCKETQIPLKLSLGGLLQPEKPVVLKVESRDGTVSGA
Sequence of Rap guanine nucleotide exchange factor 3 (Homo sapiens) (O95398 whole entry, looked up): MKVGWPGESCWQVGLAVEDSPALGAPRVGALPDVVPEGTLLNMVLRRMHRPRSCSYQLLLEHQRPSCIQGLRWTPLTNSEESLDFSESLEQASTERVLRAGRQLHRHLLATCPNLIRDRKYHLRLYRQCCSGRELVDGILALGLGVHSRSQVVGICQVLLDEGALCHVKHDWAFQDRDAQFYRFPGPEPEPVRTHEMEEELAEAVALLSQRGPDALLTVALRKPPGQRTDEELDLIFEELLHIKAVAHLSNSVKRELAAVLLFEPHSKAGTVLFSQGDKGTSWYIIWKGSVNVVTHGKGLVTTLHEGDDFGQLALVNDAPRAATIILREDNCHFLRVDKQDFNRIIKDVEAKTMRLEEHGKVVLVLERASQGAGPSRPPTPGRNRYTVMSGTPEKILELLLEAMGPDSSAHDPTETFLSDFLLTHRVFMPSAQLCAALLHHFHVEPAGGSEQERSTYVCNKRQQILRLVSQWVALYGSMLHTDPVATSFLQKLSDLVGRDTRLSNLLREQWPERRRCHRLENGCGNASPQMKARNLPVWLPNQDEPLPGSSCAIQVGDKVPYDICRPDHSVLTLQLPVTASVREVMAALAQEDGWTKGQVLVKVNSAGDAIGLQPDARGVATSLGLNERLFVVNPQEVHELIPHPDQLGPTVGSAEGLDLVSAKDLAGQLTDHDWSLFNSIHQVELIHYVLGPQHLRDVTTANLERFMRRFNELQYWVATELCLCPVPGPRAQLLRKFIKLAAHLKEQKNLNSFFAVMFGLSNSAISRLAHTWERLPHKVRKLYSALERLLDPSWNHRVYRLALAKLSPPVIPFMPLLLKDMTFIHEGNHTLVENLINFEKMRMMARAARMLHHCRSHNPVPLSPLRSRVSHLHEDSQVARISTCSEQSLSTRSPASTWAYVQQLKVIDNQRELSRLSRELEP
Sequence of Glucocorticoid receptor (Homo sapiens) (P04150 whole entry, looked up, the tested form may be a part): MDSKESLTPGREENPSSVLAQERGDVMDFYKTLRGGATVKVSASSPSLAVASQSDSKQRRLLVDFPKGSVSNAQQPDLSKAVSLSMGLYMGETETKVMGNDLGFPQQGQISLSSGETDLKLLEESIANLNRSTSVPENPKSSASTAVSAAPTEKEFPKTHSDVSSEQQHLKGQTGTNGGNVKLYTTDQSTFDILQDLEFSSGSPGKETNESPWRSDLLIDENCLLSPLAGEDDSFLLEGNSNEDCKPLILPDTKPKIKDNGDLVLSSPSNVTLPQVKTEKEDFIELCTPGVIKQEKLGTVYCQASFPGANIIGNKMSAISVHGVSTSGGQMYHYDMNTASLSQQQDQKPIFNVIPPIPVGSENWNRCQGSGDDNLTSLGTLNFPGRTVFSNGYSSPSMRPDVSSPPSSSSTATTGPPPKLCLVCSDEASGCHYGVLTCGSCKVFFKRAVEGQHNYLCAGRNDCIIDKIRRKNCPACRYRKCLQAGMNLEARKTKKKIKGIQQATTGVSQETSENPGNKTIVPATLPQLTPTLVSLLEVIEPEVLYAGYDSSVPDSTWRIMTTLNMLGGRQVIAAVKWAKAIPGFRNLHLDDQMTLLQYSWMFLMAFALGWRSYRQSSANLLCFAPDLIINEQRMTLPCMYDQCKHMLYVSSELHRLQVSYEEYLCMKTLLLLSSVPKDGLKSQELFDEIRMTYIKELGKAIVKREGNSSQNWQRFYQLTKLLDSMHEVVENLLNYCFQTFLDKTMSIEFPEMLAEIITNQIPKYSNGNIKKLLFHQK
Sequence of DNA dC->dU-editing enzyme APOBEC-3G (Homo sapiens) (Q9HC16 whole entry, looked up): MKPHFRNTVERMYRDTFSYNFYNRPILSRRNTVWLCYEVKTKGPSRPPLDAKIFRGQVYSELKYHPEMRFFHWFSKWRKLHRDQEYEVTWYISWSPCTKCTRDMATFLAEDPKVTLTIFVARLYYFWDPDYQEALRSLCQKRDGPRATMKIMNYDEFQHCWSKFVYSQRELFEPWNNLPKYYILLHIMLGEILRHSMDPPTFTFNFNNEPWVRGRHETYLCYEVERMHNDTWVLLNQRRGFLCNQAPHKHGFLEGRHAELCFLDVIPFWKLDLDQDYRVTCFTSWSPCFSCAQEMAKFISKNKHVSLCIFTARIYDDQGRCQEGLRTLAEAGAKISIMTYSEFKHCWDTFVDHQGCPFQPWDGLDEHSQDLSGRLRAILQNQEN
Sequence of Cytochrome P450 1A2 (Homo sapiens) (P05177 whole entry, looked up): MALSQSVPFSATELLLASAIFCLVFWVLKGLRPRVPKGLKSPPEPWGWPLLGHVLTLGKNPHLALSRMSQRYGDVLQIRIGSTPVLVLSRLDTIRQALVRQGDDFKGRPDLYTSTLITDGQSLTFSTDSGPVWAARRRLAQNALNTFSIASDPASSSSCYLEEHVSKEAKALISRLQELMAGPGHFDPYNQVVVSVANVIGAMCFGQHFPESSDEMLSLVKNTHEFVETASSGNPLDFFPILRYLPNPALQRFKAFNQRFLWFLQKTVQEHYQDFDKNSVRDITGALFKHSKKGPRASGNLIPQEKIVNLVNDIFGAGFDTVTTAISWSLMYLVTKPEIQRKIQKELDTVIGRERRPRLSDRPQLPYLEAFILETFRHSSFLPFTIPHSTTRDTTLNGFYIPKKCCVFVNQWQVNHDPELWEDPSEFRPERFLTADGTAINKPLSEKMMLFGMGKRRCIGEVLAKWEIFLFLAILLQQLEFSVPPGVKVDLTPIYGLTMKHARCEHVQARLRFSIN

Cc1ccc(S(=O)(=O)N2[C@@H](c3ccc(Cl)cc3)C(C(=O)O)=CC[C@H]2c2ccc(Cl)c(Cl)c2)cc1
active: Potency [1] 75.7 µM | Potency [4] 47.8 µM
inactive: Potency [2] | Potency [3] | Potency [5] | Potency [6]

COCCOC(=O)C(C#N)c1nc2ccccc2nc1N1CCN(Cc2ccccc2)CC1 (centres undefined)
inactive: Potency [1] | Potency [2] | activation [3] 10.5% [at 17.1 µM, percent relative to cAMP agonist control] | Potency [4] | activity change, negative = inhibition [5] 4.89% [at 30.8 µM] | activation [6] 38.2% [at 30.8 µM]

Cc1ccc(Cl)cc1NC(=O)C(C)n1nc(-c2ccccc2)ccc1=O (centres undefined)
inactive: Potency [1] | Potency [2] | Potency [3] | Potency [4] | Potency [5] | Potency [6]

Cc1cc2ccccn2c1C(=O)c1ccc(Cl)cc1
active: Potency [6] 0.141 µM
inactive: Potency [1] | Potency [2] | Potency [3] | Potency [4] | Potency [5]

NC(=O)c1ncn([C@H]2O[C@@H](CO)[C@@H](O)[C@@H]2O)n1
inactive: outcome [7] | Potency [8] | activity change, negative = inhibition [9] -18.7% | outcome [10] | Potency [11] > 20.6 µM | Potency [12] > 20.6 µM | Potency [13] | outcome [14] | Potency [15]

C=C[C@](C)(O)CCC1C(=C)CCC2[C@@](C)(CO)CCC[C@@]12C (some centres undefined)
inactive: Potency [17] | Potency [18] | Potency [19] | Potency [15]
active: Potency [16] 2.51 µM

CC1(O)CC2C(CC1O)C2(C)C (centres undefined)
inactive: Potency [16] | Potency [18] | Potency [19] | Potency [15]

O=c1oc2cc(O)ccc2cc1-c1nc2ccccc2o1
inactive: Potency [1]
active: Potency [2] 100 µM | Potency [3] 112 µM | Potency [4] 84.9 µM | Potency [6] 70.8 µM

Cc1cc(C)c(C)c(S(=O)(=O)Nc2cccc(S(=O)(=O)Nc3ccccc3C(=O)O)c2)c1C
active: Potency [1] 39.8 µM
inactive: Potency [2] | activation [3] 4.6% [at 17.1 µM, percent relative to cAMP agonist control] | Potency [4] | activity change, negative = inhibition [5] -6.25% [at 30.8 µM] | activation [6] 0.792% [at 30.8 µM]

Cc1cc(C)n2[nH]c(=O)c(N=Nc3ccc(S(N)(=O)=O)cc3)c2n1
active: Potency [4] 84.9 µM
inactive: Potency [1] | Potency [2] | Potency [3] | Potency [5] | Potency [6]

O=c1cc(-c2ccc(O)cc2)oc2ccc(O)cc12
active: Potency [16] 3.16 µM
inactive: Potency [17] | Potency [18] | Potency [19] | Potency [15]

COc1ccc(-c2oc3cccnc3c2C#CCO)cc1
inactive: Potency [1] | Potency [2] | Potency [3] | Potency [4] | Potency [5] | Potency [6]

CC(C)c1ccc(N(C(=O)c2csnn2)C(C(=O)NC(C)(C)C)c2cccnc2)cc1 (centres undefined)
inactive: Potency [1] | Potency [2] | Potency [3] | Potency [4] | Potency [5] | Potency [6]

O=C1NC(=O)C2(N1)C(=O)c1cccc3cccc2c13 (centres undefined)
active: Potency [2] 112 µM | Potency [3] 100 µM | Potency [4] 47.8 µM | Potency [6] 44.7 µM
inactive: Potency [1]

COc1ccc(CCNC(=O)CSc2nc(N)c(C#N)c(-c3cccs3)c2C#N)cc1OC
inactive: Potency [1] | Potency [2] | activation [3] 3.67% [at 17.1 µM, percent relative to cAMP agonist control] | Potency [4] | activity change, negative = inhibition [5] -17% [at 30.8 µM] | activation [6] 20.5% [at 30.8 µM]

CC1=C2C(O)C(=O)OC3CC4C(C)(C)C(=O)C=C[C@]4(C)C(CC1)[C@@]23C (some centres undefined)
inactive: Potency [16] | Potency [18] | Potency [19]

CC(=O)N(/N=C1/C(=O)Nc2ccccc21)c1ccccc1
active: Potency [1] 67.5 µM
inactive: Potency [2] | Potency [3] | Potency [5]

Cn1nnnc1SCC1=C(C(=O)O)N2C(=O)C(NC(=O)C(OC=O)c3ccccc3)C2SC1 (centres undefined)
inactive: Potency [16] | Potency [18] | Potency [19] | Potency [15]

COc1c(-c2ccccc2)oc2c(ccc3occc32)c1=O
inactive: Potency [11] > 46 µM | Potency [12] > 46 µM | outcome [20] | Potency [1] | Potency [2] | Potency [3] | Potency [6]

C/C=C(\C)C(=O)OC1c2c(ccc3ccc(=O)oc23)OC(C)(C)C1OC(C)=O (centres undefined)
inactive: Potency [17] | Potency [18] | Potency [19]
active: Potency [16] 25.1 µM
